From PubChem BioAssay (Tox21)
Results filed as inconclusive are left out. Active and inactive are the calls of the source. Calls follow the shape of the dose curve; as a rule, active = well fitted curve in the direction sought with a large enough effect in the repeat runs; inconclusive = weak or mixed curves; inactive = no such curve, though single readings can be large; an effect the other way counts as inactive or inconclusive.

Experiments:
[1] = qHTS RealTime-Glo MT Cell Viability Assay in HEK293 cells - 0 hour (AID 1224880); also: top concentration of the series differs between compounds; nearly all actives have a fitted effect of over 45% in size
Summary of the method: (§1)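 Viable HEK293 cells reduce a cell-permeant prosubstrate; the product diffuses out and is consumed by NanoLuc in the medium to give light. Compounds went in after a 5 h incubation and plates were read over the treatment course.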

[2] = A CellTox Green Cytotoxicity Assay to monitor cytotoxicity in HepG2 cells - 0 hour (AID 1224882); also: nearly all actives have a fitted effect of over 35% in size; also: potency is read from the fitted curve at half-maximal effect
Summary of the method: (§2)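 Using 1536-well format, dye-containing HepG2 suspension was seeded, allowed 5 h at 37 C/5% CO2, dosed by pintool with compounds, positive and negative controls, and imaged for fluorescence across 40 h.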

[3] = A CellTox Green Cytotoxicity Assay to monitor cytotoxicity in HepG2 cells - 32 hour (AID 1224883); also: nearly all actives have a fitted effect of over 50% in size; also: potency is read from the fitted curve at half-maximal effect
Summary of the method: as §2

[4] = A CellTox Green Cytotoxicity Assay to monitor cytotoxicity in HEK293 cells - 8 hour (AID 1224884); also: nearly all actives have a fitted effect of over 35% in size; also: potency is read from the fitted curve at half-maximal effect
Summary of the method: (§3)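 Fluorescence intensity, read at 0, 8, 16, 24, 32 and 40 h of compound treatment, reflected dye binding to DNA of dead HEK293 cells; compounds (23 nL, DMSO) were added 5 h after plating cells with reagent.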

[5] = qHTS RealTime-Glo MT Cell Viability Assay in HepG2 cells - 16 hour (AID 1224885); also: nearly all actives have a fitted effect of over 50% in size
Summary of the method: (§4)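 Luminescence read-out: viable HepG2 cells reduce a prosubstrate to a NanoLuc substrate, giving a signal proportional to live cell number. Reads taken at 0, 8, 16, 24, 32 and 40 h of compound exposure at 37 C.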

[6] = qHTS RealTime-Glo MT Cell Viability Assay in HEK293 cells - 24 hour (AID 1224886); also: nearly all actives have a fitted effect of over 50% in size; also: potency is read from the fitted curve at half-maximal effect; as to activity change, negative = cytotoxicity: top concentration of the series differs between compounds
Summary of the method: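 Nonlytic real-time viability readout: viable cells convert prosubstrate to NanoLuc substrate, giving luminescence proportional to live cell number. HEK293, 600 cells/well, compound added after 5 h, continuous culture at 37 C.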

[7] = qHTS RealTime-Glo MT Cell Viability Assay in HEK293 cells - 8 hour (AID 1224887); also: nearly all actives have a fitted effect of over 50% in size; also: potency is read from the fitted curve at half-maximal effect; as to activity change, negative = cytotoxicity: top concentration of the series differs between compounds
Summary of the method: as §1

[8] = A CellTox Green Cytotoxicity Assay to monitor cytotoxicity in HEK293 cells - 16 hour (AID 1224888); also: nearly all actives have a fitted effect of over 35% in size; also: potency is read from the fitted curve at half-maximal effect
Summary of the method: as §3

[9] = A CellTox Green Cytotoxicity Assay to monitor cytotoxicity in HEK293 cells - 32 hour (AID 1224881); also: nearly all actives have a fitted effect of over 40% in size
Summary of the method: as §3

[10] = qHTS RealTime-Glo MT Cell Viability Assay in HepG2 cells - 0 hour (AID 1224889); also: nearly all actives have a fitted effect of over 50% in size
Summary of the method: as §4
% is scaled to controls: 0 for no effect and ±100 for the full control effect.

C=CCOCC(O)CS(=O)(=O)O (stereo unspecified)
inactive: outcome [1] | Potency [2] | Potency [3] | Potency [4] | outcome [5] | Potency [6] | Potency [7] | Potency [8]

CCCCCCCCC=O
inactive: outcome [1] | Potency [9] | Potency [2] | Potency [4] | outcome [5] | Potency [6] | Potency [7] | Potency [8] | Potency [10]

[O-][N+](=Nc1ccccc1)c1ccccc1
inactive: outcome [1] | Potency [2] | Potency [3] | Potency [4] | outcome [5] | Potency [6] | Potency [7] | Potency [8] | Potency [10]

CC1(C)SC(C)(C)SC(C)(C)S1
inactive: outcome [1] | Potency [9] | Potency [2] | Potency [4] | outcome [5] | Potency [7] | Potency [8] | Potency [10]

CN(C)C(=O)C(CCN1CCC(O)(c2ccc(Cl)cc2)CC1)(c1ccccc1)c1ccccc1
active: Potency [3] 19 µM | Potency [6] 9.52 µM | Potency [7] 12 µM
inactive: outcome [1] | Potency [4] | Potency [8] | Potency [10]

NC(=O)c1ncn([C@@H]2O[C@H](CO)[C@@H](O)[C@H]2O)c1O
active: Potency [4] 23.9 µM | Potency [8] 19 µM
inactive: outcome [1] | outcome [5] | Potency [6] | Potency [7]

O=C(O)Cc1cc(I)c(Oc2cc(I)c(O)c(I)c2)c(I)c1
inactive: outcome [1] | Potency [2] | Potency [3] | Potency [4] | outcome [5] | Potency [6] | Potency [7] | Potency [8] | Potency [10]

O=C1C(CCS(=O)c2ccccc2)C(=O)N(c2ccccc2)N1c1ccccc1 (stereo unspecified)
inactive: Potency [9] | Potency [2] | Potency [3] | Potency [4] | outcome [5] | Potency [6] | Potency [7] | Potency [8] | Potency [10]

CC(C)(C)N(CCO)CCO
inactive: outcome [1] | Potency [3] | Potency [4] | outcome [5] | Potency [6] | Potency [7] | Potency [8] | Potency [10]

C(=C(c1ccccc1)c1ccccc1)c1ccccc1
inactive: Potency [9] | Potency [2] | Potency [3] | Potency [4] | outcome [5] | Potency [6] | Potency [7] | Potency [8] | Potency [10]

O=C(O)c1ccccc1S
inactive: outcome [1] | Potency [2] | Potency [3] | outcome [5] | Potency [6] | Potency [7] | Potency [8] | Potency [10]

C=C(C)[C@@H]1CCC2=CC(=O)C[C@@H](C)[C@]2(C)C1
inactive: outcome [1] | Potency [2] | Potency [4] | outcome [5] | Potency [6] | Potency [7] | Potency [8] | Potency [10]

CC(=O)NC(Cc1ccccc1)C(=O)O (stereo unspecified)
inactive: Potency [9] | Potency [2] | Potency [3] | Potency [4] | outcome [5] | Potency [6] | Potency [7] | Potency [8] | Potency [10]

C=C(C)[C@H]1CC=C(C)CC1
inactive: outcome [1] | Potency [3] | Potency [4] | Potency [6] | Potency [8] | Potency [10]

CC(C)(O)Cc1ccccc1
inactive: outcome [1] | Potency [2] | Potency [3] | Potency [4] | outcome [5] | Potency [7] | Potency [8]

COc1cc(CCC(C)=O)ccc1O
inactive: outcome [1] | Potency [2] | Potency [3] | Potency [4] | outcome [5] | Potency [6] | Potency [7] | Potency [8] | Potency [10]

C=C(C)C(=O)OCCCCCCCCCCCCCCCCCC
inactive: activity change, negative = cytotoxicity [1] 4.5% [at 15.8 µM] | cytotoxicity [2] 0.514% [at 15.8 µM] | cytotoxicity increase [3] -0.434% [at 15.8 µM] | cytotoxicity increase [4] -3.54% [at 15.8 µM] | activity change, negative = cytotoxicity [6] 11.4% [at 15.8 µM] | activity change [8] 0.239% [at 15.8 µM, hits give high values] | activity change, negative = cytotoxicity [10] -1.29% [at 15.8 µM]

NC(=O)c1ncn([C@@H]2O[C@H](CO)[C@@H](O)[C@H]2O)c1N
inactive: outcome [1] | Potency [3] | Potency [4] | outcome [5] | Potency [6] | Potency [7] | Potency [8] | Potency [10]
active: Potency [2] 10.7 µM

CCC(C(=O)NC(N)=O)c1ccccc1 (stereo unspecified)
inactive: outcome [1] | Potency [2] | Potency [3] | Potency [4] | outcome [5] | Potency [6] | Potency [7] | Potency [8] | Potency [10]

COCCOC(=O)CC#N
inactive: outcome [1] | Potency [3] | Potency [4] | Potency [6] | Potency [7] | Potency [8] | Potency [10]

CC(C)[N+](C)(C)CC(O)COc1cccc2ccccc12 (stereo unspecified)
inactive: Potency [9] | Potency [2] | Potency [3] | Potency [4] | outcome [5] | Potency [6] | Potency [7] | Potency [8] | Potency [10]

C#CC(O)CCCCC (stereo unspecified)
inactive: outcome [1] | Potency [2] | Potency [3] | Potency [4] | Potency [6] | Potency [7] | Potency [8] | Potency [10]

Cc1nc(-c2ccc(OCC(C)C)c(C#N)c2)sc1C(=O)O
inactive: outcome [1] | Potency [2] | Potency [3] | Potency [4] | outcome [5] | Potency [6] | Potency [8] | Potency [10]

CCCc1ccc(N)cc1
inactive: Potency [9] | Potency [2] | Potency [3] | Potency [4] | outcome [5] | Potency [6] | Potency [7] | Potency [8]

CC(C)c1cccc(C(C)C)c1N
inactive: outcome [1] | Potency [2] | Potency [4] | Potency [6] | Potency [8]

O=C(O)c1cccc(C(=O)O)n1
inactive: outcome [1] | Potency [2] | Potency [3] | Potency [4] | outcome [5] | Potency [6] | Potency [7] | Potency [8] | Potency [10]

C#CC(O)C(CC)CCCC (stereo unspecified)
inactive: outcome [1] | Potency [3] | outcome [5] | Potency [6] | Potency [7] | Potency [8]

NS(=O)(=O)c1cc2c(cc1Cl)NC(CSCc1ccccc1)=NS2(=O)=O
inactive: outcome [1] | Potency [3] | Potency [4] | outcome [5] | Potency [6] | Potency [8] | Potency [10]
